# Bioassay records deposited in PubChem by National Center for Advancing Translational Sciences (NCATS).
# TDP1 cell noCPT = qHTS for Inhibitors of human tyrosyl-DNA phosphodiesterase 1 (TDP1): qHTS in cells in absence of CPT; hit rate 15% among 420,000; Potency, µM (titrated, usually from 46.2 µM), inactives show top-dose activity change, negative = growth inhibition, hits mostly inhibitors; DT40 Tdp1-/- hTDP1 cells, no CPT, ATP luminescence, 48 h; further: nearly all actives have a fitted effect of over 55% in size
#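 Compound effects on proliferation are scored in DT40 Tdp1-/-;hTDP1 cells in the absence of CPT. ATP levels (CellTiter-Glo luminescence) are recorded after a ≥48 hr, 37 °C incubation.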
# TDP1 cell CPT = qHTS for Inhibitors of human tyrosyl-DNA phosphodiesterase 1 (TDP1): qHTS in cells in presence of CPT; hit rate 12% among 420,000; Potency, µM (doses to about 46.2 µM), without a hit: at the highest dose activity change, negative = growth inhibition, actives largely listed as inhibitors; AID 686979, 2013; chicken DT40 Tdp1-/-;hTDP1 cells + 20 nM CPT, ATP luminescence, 48 h; further: nearly all actives have a fitted effect of over 55% in size
#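 Chicken DT40 Tdp1-/- cells complemented with human TDP1, 400 cells/well, exposed to compounds plus 20 nM camptothecin for at least 48 h at 37 C; viability read as ATP content by CellTiter-Glo luminescence.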
# KB-3-1 cytotox = qHTS assay for MDR1-selective chemotherapeutics: Primary screen using the parental adenocarcinoma cell KB-3-1. KB-3-1 viability, CellTiter-Glo ATP luminescence, 72 h. hit rate 1.4% among 400,000. Potency, µM (highest dose often 46.1 µM), most hits filed as cytotoxic; further: nearly all actives have a fitted effect of over 60% in size
#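 Viability of parental KB-3-1 cells, measured by CellTiter-Glo luminescence, followed a 72 h incubation at 37 °C with pinned compounds in phenol-red-free DMEM containing 10% FBS.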
# KB-V1 MDR tox = qHTS assay for MDR1-selective chemotherapeutics: Primary screen using the drug-selected MDR subline cells KB-V1. Potency, µM (titrated, usually from 46.1 µM), usual class: cytotoxic. hit rate 3.4% among 400,000. KB-V1 MDR cells viability, CellTiter-Glo, 72 h. AID 1347076, 2019; further: nearly all actives have a fitted effect of over 60% in size
#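 Cells of the MDR subline KB-V1 are plated, dosed with compound at multiple concentrations, and incubated 72 h at 37 degrees C; CellTiter-Glo is then added and luminescence read after 10 min.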
# HT1080-NT tox = qHTS for induction of synthetic lethality in tumor cells producing 2HG: qHTS for the HT-1080-NT fibrosarcoma cell line; hit rate 1.6% among 360,000; Potency, µM (highest dose often 46.1 µM), without a hit: at the top dose activity, negative = less viability, hits mostly cytotoxic; HT-1080-NT fibrosarcoma viability, CellTiter-Glo ATP luminescence, 48 h;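 further: NT is the 2HG producing partner of a matched IDH1 knockdown line; 0% = DMSO-treated cells and -100% = media-only wells without cells; nearly all actives have a fitted effect of over 55% in size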
#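 Luminescent CellTiter-Glo readout after 48 hours of compound exposure at 37 degrees C defined viability of HT-1080-NT cells. Activity was normalized to DMSO wells and cell-free media wells; concentration-response curves were fitted and assigned curve classes.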
# HT1080 IDH1KD tx = qHTS for induction of synthetic lethality in tumor cells producing 2HG: qHTS for the HT-1080-IDH1KD cell line; AID 686971, 2013; Potency, µM (series often up to 46.1 µM), inactives show top-dose activity, negative = toxicity, usual class: cytotoxic; hit rate 2% among 360,000; HT-1080 IDH1 knockdown viability, ATP luminescence, 48 h;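 further: 0% = DMSO wells and -100% = cell-free medium wells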
#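 Viability of IDH1-knockdown HT-1080 fibrosarcoma cells was assessed by CellTiter-Glo after 48 h at 37 °C with titrated compound; concentration-effect curves were classified by fit quality and response size.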
# An asterisk follows results filed as active; i = inactive; ? = inconclusive; nt = not tested or not shown; ! = not confirmed by another sample; [ ] = another dose, or the depositor's remark. This is a sample that favours compounds with a hit; in the whole collection about 19% have one here. The call rests on the fitted dose curve; in most records, active means well fitted curve in the direction sought with a large enough effect; inconclusive means small, poorly fitted or top-dose-only effect, or another doubt; inactive means no such curve, though single readings can be large; an effect the other way counts as inactive or inconclusive. Unless noted, on the % scale 0 is the no-effect control and ±100 the full control effect; potency means the concentration at half of the fitted maximal effect.
SMILES,TDP1 cell noCPT,TDP1 cell CPT,KB-3-1 cytotox,KB-V1 MDR tox,HT1080-NT tox,HT1080 IDH1KD tx
COc1cccc(OCCNCc2ccccc2)c1,18µM*,?,i,i,-2%,8%
Cn1cc(C(=O)NCc2cccs2)c(=O)c2cc(S(=O)(=O)N3CCCC3)ccc21,?,?,i,21µM*,-8%,-8%
NC(=O)CSc1nc2cc([N+](=O)[O-])ccc2n1-c1cccc(C(F)(F)F)c1,?,?,i,6.5µM*,2%,1%
Cc1sc2nc(CSCC(=O)NC(C)(C)C)[nH]c(=O)c2c1C,-11%,-23%,i,i,2%,1%
Cc1ccc(C2(C(F)(F)F)NC(=O)N3N=C4CCCCCN4C3=C2C#N)cc1 (centres undefined),-11%,-4%,i,i,30%,16%
Cc1ccc(S(=O)(=O)NCCc2cn3c(C)csc3n2)cc1,-24%,0%,nt,nt,nt,nt
Cc1cccc(-n2ccc(=O)c(C(=O)Nc3ccc(S(=O)(=O)Nc4onc(C)c4C)cc3)n2)c1,-11%,20%,i,i,8%,15%
CC(O)(c1ccccc1)c1nc(-c2ccc(S(C)(=O)=O)cc2)cs1 (centres undefined),?,-21%,i,i,-1%,-2%
Cc1cc(C)cc(OCC(=O)Nc2cccc3cccnc23)c1,nt,nt,i,?,nt,nt
CN(N=Nc1nc[nH]c1C(N)=O)C1CCCCC1,-22%,?,i,?,-20%,?
CCc1nn(CC(=O)N2CCN(c3cccc(C)c3C)CC2)c(=O)c2cc3sccc3n12,-3%,-6%,nt,nt,nt,nt
O=C1CCC(c2ccccc2)N1c1ccccc1 (centres undefined),-10%,-18%,i,i,21%,18%
Cc1ccc(CN2CCN(CC(=O)N/N=C/c3ccccc3F)CC2)cc1,1%,-1%,i,i,14%,-1%
Cc1ccccc1NC(=S)N(C)Cc1cn(C)c2ccccc12,?,?,i,18µM*,-1%,5%
CNC(=O)c1cc(Nc2nnc(-c3ccc(O)cc3)c3ccccc23)ccc1OC,?,16µM*!,i,i,-25%,-19%
O=C(c1ccc(F)cc1)C1CCN(C(=O)c2ccccc2)CC1,?,-1%,i,i,3%,2%
CN(CC(=O)Nc1ccc(Cl)c(C(F)(F)F)c1)C(=O)C1CSC2(C)CCC(=O)N12 (centres undefined),18µM*,?,i,i,3%,-11%
Cc1ccc(C(=O)NNC(=O)c2ccccc2O)cc1S(=O)(=O)N1CCCCC1,?,16µM*,?,?,-1%,-12%
COc1cc(/C=C/C(=O)OCC(=O)N(C)Cc2ccccc2)cc(OC)c1OC,?,?,i,?,2%,5%
CCn1c(-c2cc(-c3ccccc3)sc2N)n[nH]c1=S,8.2µM*,?,i,i,-15%,-5%
O=C1Nc2ccccc2CN2C(=O)c3cc(Cl)ccc3NC(=O)C12 (centres undefined),6%,-19%,i,i,7%,4%
CCc1ccccc1N(CC(=O)NC1CCCCC1)C(=O)CCCC(=O)Nc1ccccn1,?,-16%,i,?,-5%,-7%
CC(C)C[C@@H](CN=[N+]=[N-])N1CCN(CCc2ccccc2)CCC1=O,13µM*,?,i,i,nt,nt
CC(C)c1ccc(NC(=O)Nc2nc(C(N)C(C)C)cs2)cc1 (centres undefined),16µM*,15µM*,?,?,21µM*,?
Cc1nc2c(ccc3nc(NC(=O)C4CC4)sc32)s1,?,?,?,21µM*,?,?
SMILES,TDP1 cell noCPT,TDP1 cell CPT,KB-3-1 cytotox,KB-V1 MDR tox,HT1080-NT tox,HT1080 IDH1KD tx
COc1ccc(/C=N/N2CCN(C3c4ccccc4-c4ccccc43)CC2)cc1O,18µM*,?,?,?,-18%,-14%
COc1cccc(NC(=O)CSc2c(C)cnc3c2c(=O)n(C)c(=O)n3C)c1,?,?,i,i,nt,nt
O=C(CSc1nnc2scc(-c3ccccc3)n12)Nc1nsc(-c2ccccc2)n1,23µM*,15µM*,?,i,4%[9.24 µM],?
CCOC(=O)c1sc2ncnc(NCC(c3cccs3)N(C)C)c2c1C (centres undefined),?,29µM*,i,21µM*,-20%,-13%
Cc1ccc(NC(=S)N(Cc2cccs2)Cc2cc3cc(C)ccc3[nH]c2=O)cc1,?,?,?,i,0%,-10%
Cc1cc2cc(CNC(=O)Nc3ccccc3)ccc2[nH]1,-16%,5%,i,i,-3%,-7%
O=C1c2cccc(NCCNCCO)c2C(=O)c2cccc(NCCNCCO)c21,0.73µM*,0.37µM*,?,i,?,8.2µM*
